Among the data in paper PMC12136788 are binding signal values, retold here.

T1: UNK ZnF1-6 (called full-length) (human, UniProt Q9C0B0 30-357)
T1 sequence: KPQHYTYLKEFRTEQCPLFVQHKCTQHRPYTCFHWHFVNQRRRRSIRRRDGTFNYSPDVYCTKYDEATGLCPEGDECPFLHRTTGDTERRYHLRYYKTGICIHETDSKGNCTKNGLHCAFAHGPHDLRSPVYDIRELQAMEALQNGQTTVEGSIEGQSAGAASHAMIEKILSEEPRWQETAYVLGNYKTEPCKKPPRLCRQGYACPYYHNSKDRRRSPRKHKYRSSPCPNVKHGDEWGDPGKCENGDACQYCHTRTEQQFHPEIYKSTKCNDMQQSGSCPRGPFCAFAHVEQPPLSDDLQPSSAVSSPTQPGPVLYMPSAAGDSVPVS

B1: chr14:88572724:88572825:+|CDS|ENSG00000100722|unk|FALSE|unique (ssRNA)
RNA: GGGAGUUCUACAGUCCGACGAUCGUGACACUUACAUAUGGUUCUUCUCGCCCUUCUAUUGAAAUUUAUCGACCACCUGCAAGUAGAAAUGCAGAUAGUGGUGUUCAUUUAAACAGGUUGCAAUUUCAACAGCAGCAGAAUAGUCAACAGAGGAUUGAGCAUCA
B2: chr17:42200006:42200107:-|3pUTR|ENSG00000173757|unk|FALSE|unique (ssRNA)
RNA: GGGAGUUCUACAGUCCGACGAUCAAGCUGCCGUUUGCCUUGGCUUGGUUUCAUACACUGAUUUAUUUUUCUAUGCCAGGCAGUAGAGUCUCUCUGCCUCUGAGGAGCAGGCUACCCGCAUCCCACUCAGCCCCUCCCUACCCCCAACAGAGGAUUGAGCAUCA
B3: ENSG00000087269:stop:overlap|stop_codon|ENSG00000087269|stop_codon|NA|stop_codon (ssRNA)
RNA: GGGAGUUCUACAGUCCGACGAUCGGCUGGCUGGUCUCGAAUUCCCGACCUCAGGUAAUCCACCUGCCUUGGCCCCCCAAUUAUAGGUGUGAGCCACAGCACCCAGCCAAAAAAGUAAUUUUUUUUAGAGUAAUAAUGCUAUAACAACAGAGGAUUGAGCAUCA
B4: chr5:41382290:41382405:-|CDS|ENSG00000182836|unk|total|mutant (ssRNA)
RNA: GGGAGUUCUACAGUCCGACGAUCGGCCAAAAAGCUCAUGCGGAAAUGGUCCGCCACUCAGACAAUGAAUUUUACUGGCCAGCCCGGAGCUGGAAUUCGUUAUUUUGAUCUUCGAAUUUCCACCAAGCCCAGAGACCCCGACAACAACAGAGGAUUGAGCAUCA
B5: chr1:71064632:71064733:-|3pUTR|ENSG00000132485|msi1|total|mutant (ssRNA)
RNA: GGGAGUUCUACAGUCCGACGAUCGCUAAGACAGGAUUACCCCGGCUUGCCUGAACUUUGGGCAUGGAAGAAAGACUGGAAACCCGUUGGAAACAACAUACUUAUGGAAAAGAAAGUCAGCCUUUUUAUGCUGUUAACAGAUGUCAACAGAGGAUUGAGCAUCA
B6: chr1:183142599:183142700:+|CDS|ENSG00000135862|msi1|FALSE|unique (ssRNA)
RNA: GGGAGUUCUACAGUCCGACGAUCAACGAGAUUGAAGGCACCCUAAACAAAGCCAAAGAUGAAAUGAAGGUCAGCGAUCUUGAUAGGAAAGUGUCUGACCUGGAGAAUGAAGCCAAGAAGCAGGAGGCUGCCAUCAUGGACUAUCAACAGAGGAUUGAGCAUCA
B7: chr1:23091194:23091296:-|CDS|ENSG00000169641|unk|FALSE|unique (ssRNA)
RNA: GGGAGUUCUACAGUCCGACGAUCCUCCAGAAGGACCCAAAGUAGCCUCACUGUGUCAGAGGUGCUUACCCGUCGGAAUCGGGUAGGAGACACCAUCACUGUCGCAGCCUGGAACCACUCAGCAAGCAUGGUGAGUUCCAGCCUCAACAGAGGAUUGAGCAUCA
B8: ENSG00000160209:stop:overlap|stop_codon|ENSG00000160209|stop_codon|NA|stop_codon (ssRNA)
RNA: GGGAGUUCUACAGUCCGACGAUCCCUUGACCUCCUGGGCUGAAGCAAUCUUUCUGCCUCCACCUCCCGAGUGGCUGGGACUAUAGUUGUGCACCAGCACGCCCACCUCCUGCCCAGGGUUGUUACUGGGGUGGUCACGUGGGCCAACAGAGGAUUGAGCAUCA
B9: chr1:212100457:212100572:+|CDS|ENSG00000143476|unk|FALSE|unique (ssRNA)
RNA: GGGAGUUCUACAGUCCGACGAUCAGAAGAGGCUCUGUCUCCUCCGUCUCUCCCAAGCCACCUUCAUCUUUCAAGAUGUCGAUUAGAAACUGGGUGACCCGAACACCUUCCUCAUCACCACCCAUCACUCCACCUGCUUCGGAGCAACAGAGGAUUGAGCAUCA
B10: chr20:63196482:63196583:-|3pUTR|ENSG00000149658|msi1|total|mutant (ssRNA)
RNA: GGGAGUUCUACAGUCCGACGAUCUGAUUUUUGCCCAGAUGGAUCUGCAUUUAUUUGUACUUUUUCUAUGUAUUAUAAUCCUGCCGAAGUCACUAAUAAAGGAGUAUUUUUUUUGUCAGCUUAUCAAUCAGACUGAUCUAAUGUCAACAGAGGAUUGAGCAUCA
B11: chr16:55506527:55506628:+|3pUTR|ENSG00000087245|msi1|FALSE|unique (ssRNA)
RNA: GGGAGUUCUACAGUCCGACGAUCUAUCAGUUUUAAUGCUACUACUAACAAUGAACAGUAACAAUAAUAUCCCCCUCAAUUAAUAGAGUGCUUUCUAUGUGCAAGGCACUUUUCACGUGUCACCUAUUUUAACCUUUCCAACCACAACAGAGGAUUGAGCAUCA
B12: ENSG00000107863:be:win_4351|CDS|ENSG00000107863|bound_else_gene|NA|bound_elsewhere_windowed (ssRNA)
RNA: GGGAGUUCUACAGUCCGACGAUCCACAAUGAUACUAAAGAGGAGUCCAAAAAAGAAAGUGAGACACUGGGCAGAAAACAGAAGAUCAUCAUUGCCAAAGAAAACAGCACUAGGAAAGACCCCAGCACGACAAAAGAUGAAAAGCAACAGAGGAUUGAGCAUCA
B13: chr13:42886387:42888493:-|three_prime_utr|ENSG00000133106|control|control|control (ssRNA)
RNA: GGGAGUUCUACAGUCCGACGAUCCAUAUUUAAUCUCUACUGCCAGGGAAAUGCUACAUUAUUUUUCUAAUUGGAAGUAUAAUUAGAGUGAUGUUGGUAGGGUAGAAAAAGAGGGAGUCACUUGAUGCUUUCAGGUUAAUCAGACAACAGAGGAUUGAGCAUCA
B14: chr4:143221337:143221438:+|3pUTR|ENSG00000170185|unk|FALSE|unique (ssRNA)
RNA: GGGAGUUCUACAGUCCGACGAUCUUGAAAGGUAAUAGAUUUUCCAGAAGUAAAAUCUGAUGGUUCUAAAUCAAUCAAUGUGAUAGUUCAUUUUUAACUCUUAGAAGAAUUCAGAGGAAAUUAACCCAGCUAAGUAAAAAAUCUCAACAGAGGAUUGAGCAUCA
B15: chr1:46316673:46316776:+|3pUTR|ENSG00000173660|unk|FALSE|unique (ssRNA)
RNA: GGGAGUUCUACAGUCCGACGAUCUGUUUCUUAUUUGUGUAACUGUAAGUUCACAUGAACCUCAUGGGUUUGGCUUAGGCUGGUAGCUUCUAUGUAAUUCGCAAUGAUUCCAUCUAAAUAAAAGUUCUAUGAUCUGCAAACCUGCAACAGAGGAUUGAGCAUCA
B16: chrX:53645320:53645442:-|CDS|ENSG00000086758|unk|FALSE|unique (ssRNA)
RNA: GGGAGUUCUACAGUCCGACGAUCUUAUUGGCUUCCUCUGAUAUGCAAGUGGUGCUGGCAGUCCUCAAUCUCCUAUAUGUAUUUAGCAAAAGAUCAAACUACAUCACUCGUCUGGGAUCUGACAAGAGGACCCCGCUGCUAACUCAACAGAGGAUUGAGCAUCA
B17: chrX:101412715:101412817:+|CDS|ENSG00000126945|unk|total|mutant (ssRNA)
RNA: GGGAGUUCUACAGUCCGACGAUCGGGUAUGGAGGCUAUGAUGACUAUGGUGGCUAUAAUGAUGGAUAUGGCUUUGGGUCUGACCGAUUUGGAAGAGACCUCAAUUACUGUUUUUCAGGAAUGUCUGAUCACCGAUACGGAGAUCAACAGAGGAUUGAGCAUCA
B18: chr7:100033925:100034026:+|CDS|ENSG00000106261|msi1|total|mutant (ssRNA)
RNA: GGGAGUUCUACAGUCCGACGAUCCAGAGCUCGGACCUCACCAAGCAUCAGAGAAUUCACACGGGGGAGAAACCCUAUGAAUGCCGUGAAUGUGGAAAAGCUUUCAACCGAAACUCAUACCUGAUUUUGCAUCGGAGAAUUCACCAACAGAGGAUUGAGCAUCA
B19: chr12:123761472:123761573:+|3pUTR|ENSG00000185344|unk|total|mutant (ssRNA)
RNA: GGGAGUUCUACAGUCCGACGAUCAAUAAGGCAGUUUGAACGAACAGUCUUCCCACAGUCAGGCCAUUUUUGCUGAUUUGGUUCCGAAUUUUCAGAAAUACUCCGUACACUCCACCUGUUCUUUGAUGGGAAUAUCUAAGAAGGCAACAGAGGAUUGAGCAUCA
B20: chr20:2117184:2117286:+|CDS|ENSG00000125834|unk|FALSE|unique (ssRNA)
RNA: GGGAGUUCUACAGUCCGACGAUCGCUCCUGGGGACCUACAUUAAACAGGGGACUGAGAUCGUCCCUGUUGGUGAGGCGCUGCUAGAAAACCCAAAGAUGGAGUUGCACAUCCCCCAAAAACGCAGGACUUCCAUGUCUGAGGGCAACAGAGGAUUGAGCAUCA
B21: chr6:106663037:106663138:+|CDS|ENSG00000130348|msi1|FALSE|unique (ssRNA)
RNA: GGGAGUUCUACAGUCCGACGAUCAGCACAGAAAGUGAGACGCCUCAUUGCUAAUGACUUUGUAAAUGCUUUUAACUCUGGAGUAGAUGUCUUGCUAACUCCCACCACCUUGAGUGAGGCAGUACCAUACUUGGAGUUCAUCAACAACAGAGGAUUGAGCAUCA
B22: ENSG00000070961:be:win_1|CDS|ENSG00000070961|bound_else_gene|NA|bound_elsewhere_windowed (ssRNA)
RNA: GGGAGUUCUACAGUCCGACGAUCAUGGGCGACAUGGCAAACAACUCAGUUGCUUACAGUGGUGUGAAAAACUCUUUGAAGGAAGCUAAUCAUGAUGGAGACUUUGGAAUUACGCUCGCAGAGCUGCGGGCUCUCAUGGAGCUCCAACAGAGGAUUGAGCAUCA

Whole data set: some 5,800 sequences, median “enrichment r” near 0.68, cut for the highest 2% near 11. A selection follows.

The experiment has as its target T1, UNK ZnF1-6 (called full-length). The experiment in a line: nsRBNS (natural sequence RNA bind-n-seq); RBNS binding buffer (assumed for nsRBNS): 25 mM Tris pH 7.5, 150 mM KCl, 3 mM MgCl2, 0.01% Triton X-100, 500 ug/ml BSA, 20 U/ml SUPERase-In, 4 C; UNK is unkempt and MSI1 is Musashi-1; names of the RNAs are library labels; protein concentration not given here; high values mean tight binding.
On to B1, for which the binding signal was found to be 0.593 enrichment R. B2 showed a binding signal of 0.936 enrichment R. As for B3, the binding signal stood at 0.968 enrichment R. In the case of B4 it was 0.445 enrichment R; in that of B5, 0.548 enrichment R.

Regarding B6, the binding signal stood at 0.678 enrichment R.

B7 registered a binding signal of 0.389 enrichment R.

For the molecule B8, the binding signal amounted to 0.427 enrichment R.

Consider B9, for which the binding signal was determined as 0.772 enrichment R. Molecule B10 had a binding signal of 0.665 enrichment R. Next, B11: 0.763 enrichment R; B12: 0.687 enrichment R; B13: 0.481 enrichment R. Next, B14: 0.783 enrichment R; B15: 0.574 enrichment R. B16 displayed a binding signal of 0.899 enrichment R. B17: the binding signal was found to be 0.671 enrichment R. B18 yielded a binding signal of 0.595 enrichment R.

B19 yielded a binding signal of 0.271 enrichment R.

Molecule B20 returned a binding signal of 1.08 enrichment R. In turn, B21 registered a binding signal of 0.484 enrichment R.

Consider B22, for which the binding signal worked out at 0.508 enrichment R.
